Results filed as inconclusive are left out. The source made the active and inactive calls. Unless noted, the call rests on the fitted dose curve; in most records, active means well fitted curve in the direction sought with a large enough effect; inconclusive means small, poorly fitted or top-dose-only effect, or another doubt; inactive means no such curve, though single readings can be large; an effect the other way counts as inactive or inconclusive.

Test [1] has as its target Endonuclease 4 (Escherichia coli (strain K12)) (UniProt P0A6C1). Put plainly: Counterscreen for APE1 Inhibitors: qHTS Validation Assay for Inhibitors of Endonuclease IV (AID 1708). Further: potency means the concentration at half of the fitted maximal effect. A digest of the protocol: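 The reaction buffer contained 50 mM Tris-HCl pH 7.5, 50 mM NaCl, 2 mM MgCl2, 1 mM DTT and 0.01% Tween-20. Incision of a 50 nM fluorophore/quencher THF substrate by 2 nM enzyme was measured kinetically.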
In general terms: Counterscreens check selectivity or assay interference.

Test [2] is described as follows: qHTS for differential inhibitors of proliferation of Plasmodium falciparum line GB4 (AID 1816).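 Further: parasite growth measured after 72 h incubation.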 Further: potency means the concentration at half of the fitted maximal effect. The conditions noted are these: Potency: Plasmodium falciparum GB4 proliferation inhibition. In general terms: qHTS replaces the single test concentration by a dilution series.
Test [3] is described as follows: qHTS for differential inhibitors of proliferation of Plasmodium falciparum line 3D7 (AID 1876). Further: potency means the concentration at half of the fitted maximal effect.
Test [4] is described as follows: qHTS for differential inhibitors of proliferation of Plasmodium falciparum line D10 (AID 1877).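 Further: parasites grown with compound for 72 h before DNA staining.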 Further: potency means the concentration at half of the fitted maximal effect.
A short description of test [5]: qHTS for differential inhibitors of proliferation of Plasmodium falciparum line W2 (AID 1883).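 Further: parasites grown with compound for 72 h before lysis and staining.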 Further: potency means the concentration at half of the fitted maximal effect. The conditions noted are these: Potency: Plasmodium falciparum W2 proliferation inhibition.
Test [6] in a line: qHTS for differential inhibitors of proliferation of Plasmodium falciparum line HB3 (AID 1886).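 Further: parasites grown with compound for 72 h before SYBR Green readout.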 Further: potency means the concentration at half of the fitted maximal effect. The conditions noted are these: Potency: Plasmodium falciparum HB3 proliferation inhibition.
Test [7] in a line: qHTS for differential inhibitors of proliferation of Plasmodium falciparum line 7G8 (AID 1815).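 Further: parasite growth measured after three days of incubation.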 Further: potency means the concentration at half of the fitted maximal effect.
Test [8] is described as follows: qHTS for differential inhibitors of proliferation of Plasmodium falciparum line Dd2 (AID 1882). Further: nearly all actives have a fitted effect of over 65% in size. Further: potency means the concentration at half of the fitted maximal effect. The conditions noted are these: Potency: Plasmodium falciparum Dd2 proliferation inhibition. A digest of the protocol:
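RBC culture, 0.3% parasitemia / 2.5% Hct final; cpd added by pin tool in DMSO; 72 h, 37 C, 5% CO2; lysis buffer + SYBR Green I, o/n RT dark; FI 485/535; norm. to artemisinin 0.29 uM and DMSO.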

The nature of test [9]: qHTS Assay for Modulators of Human Peripheral Myelin Protein 22 (PMP22) Expression/Activity (AID 1967; active means well fitted curve in the direction sought with a large enough effect in the signal ratio; the % refers to the signal ratio; further: potency means the concentration at half of the fitted maximal effect). A digest of the protocol: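 Mouse MSC80 Schwann cells carrying Pmp22 promoter–green click beetle luciferase plus EF-alpha–red luciferase control, dosed 24 h at 37 °C. Dual-filter luminescence, overlap-corrected; %Activity from green/red ratio normalised to untreated cells, concentration-response curves fitted.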

Test [10] in a line: qHTS Assay for Identification of Small Molecule Inducers of Hypoxia Response (AID 2120; active means well fitted curve in the direction sought with a large enough effect in the signal ratio, with a control signal flat, not every such curve was filed as active; the % refers to the signal ratio). A digest of the protocol:
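HRE-bla ME-180, 2500 cells/well, 0.5% dialyzed FBS medium; cpd titration, 17 h 37 degrees C; CCF4 2.5 h RT; Ex 405, Em 460/530 ratio -> %Activity, AC50.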

Take `NC12CC3CC(CC(C3)C1)C2`: the Potency entry in test [1], in test [3], in test [4] and in test [6] was “inactive” in each case. Also, the Potency in test [2] was 11.2 µM (active); in [5], 6.31 µM (active).

For the compound `Nc1nnc(-c2cccc(Cl)c2Cl)c(N)n1`, the Potency result in test [1], in test [7], in [4], in test [8], in test [5] and in [6] was “inactive” in each case.

For `COc1ccccc1N1CCN(CC(O)COc2cccc3ccccc23)CC1` (centres undefined), the Potency in [7] is 11.2 µM (active); in test [2], 14.1 µM (active); in test [5], 10 µM (active); in test [6], 12.6 µM (active).

In the case of `Cn1ccc2cc3c(cc21)CCN3C(=O)Nc1cccnc1`, the Potency result in [1] is “inactive”. The Potency is 10 µM (active) in test [7], 11.2 µM (active) in test [2], 10 µM (active) in test [5] and 12.6 µM (active) in test [6].

Consider `CCOC(=O)c1ncn2c1CN(C)C(=O)c1cc(F)ccc1-2`, for which the Potency result in test [7], in test [2], in test [3], in test [4], in test [8] and in test [5] was “inactive” each time. In [6], the Potency entry was “inactive”.

As for `O=C(Nc1ccc([N+](=O)[O-])cc1Cl)c1cc(Cl)ccc1O`, the Potency in [7] is 1 µM (active); in test [2] it was 0.708 µM (active); in [3], 0.794 µM (active); in [4], 1 µM (active); in test [8], 1.41 µM (active); in test [5], 0.794 µM (active). For the same compound, the Potency in test [6] was 0.794 µM (active).

Turning to `CC(C)Cc1ccc(C(C)C(=O)O)cc1` (centres undefined), the Potency result in [2], in [3], in [4], in test [8], in test [5] and in test [6] was “inactive” throughout.

On to `CC1COc2c(N3CCN(C)CC3)c(F)cc3c(=O)c(C(=O)O)cn1c23` (centres undefined), for which the Potency entry in test [1], in [8] and in test [9] was “inactive” each time. The Potency in test [5] was 14.1 µM (active).

As to `CN1CCN(CCCN2c3ccccc3Sc3ccc(Cl)cc32)CC1`, the Potency was 5.01 µM (active) in test [7]; 10 µM (active) in test [2]; 6.31 µM (active) in test [3]; 12.6 µM (active) in test [4]; 11.2 µM (active) in test [8]; 4.47 µM (active) in [5]. For the same compound, the Potency in [6] was 12.6 µM (active).

Consider `C[C@](N)(Cc1ccc(O)c(O)c1)C(=O)O`, for which the Potency result in [1], in test [7], in test [3], in [4], in test [8] and in [6] was “inactive” in each case.

Consider `CC(C)C(=O)Nc1ccc([N+](=O)[O-])c(C(F)(F)F)c1`, for which the Potency result in [8] is “inactive”.

Take `Cc1cn([C@H]2C=C[C@@H](CO)O2)c(=O)[nH]c1=O`: the Potency result in test [7], in test [2], in test [3], in test [4], in [8] and in [5] was “inactive” in each case. For the same compound, the Potency entry in test [6] was “inactive”.

Take `Cc1ccccc1N1C(=O)c2cc(S(N)(=O)=O)c(Cl)cc2NC1C` (centres undefined): the Potency result in test [2], in [3], in test [4], in test [8] and in test [6] was “inactive” each time.

For the compound `COc1ccccc1OCC(O)CN1CCN(CC(=O)Nc2c(C)cccc2C)CC1` (centres undefined), the Potency result in test [1], in test [3], in [4], in test [8] and in test [6] was “inactive” throughout.

Regarding `Clc1ccc2c(c1)C(N1CCNCC1)=Nc1ccccc1O2`, the Potency in [7] is 7.08 µM (active); in test [2] it was 5.62 µM (active); in [8], 11.2 µM (active); in test [5] it was 5.62 µM (active); in [6], 11.2 µM (active).

`COC(=O)Nc1nc2ccc(C(=O)c3cccs3)cc2[nH]1`: the Potency entry in test [1] and in [8] was “inactive” each time.

Take `COc1ccc(C2CNC(=O)C2)cc1OC1CCCC1` (centres undefined): the Potency entry in test [1], in [2], in test [3], in test [4], in [8] and in test [6] was “inactive” throughout. In addition, the Potency entry in test [9] was “inactive”.

As for `Nc1nc2c(ncn2COC(CO)CO)c(=O)[nH]1`, the Potency entry in [7], in test [2], in test [3], in test [4], in test [8] and in test [5] was “inactive” each time. Further, in test [6], the Potency result was “inactive”.

Regarding `COc1cc2c(c(OC)c1OC)-c1ccc(OC)c(=O)cc1[C@@H](NC(C)=O)CC2`, the Potency result in test [9] was “inactive”. The outcome in [10] was inactive.

On to `CC(C)NCC(O)COc1ccc(CCOCC2CC2)cc1` (centres undefined), for which the Potency entry in test [1], in test [3], in [4], in [8] and in test [6] was “inactive” throughout. Besides, the Potency in [7] was 10 µM (active); in test [5], 7.08 µM (active).

Turning to `CC(C(=O)O)c1cccc(C(=O)c2ccccc2)c1` (centres undefined), the Potency entry in test [1] is “inactive”. The Potency in test [9] was 23.9 µM (active).

Take `CC[N+](CC)(CC)CCOc1cccc(OCC[N+](CC)(CC)CC)c1OCC[N+](CC)(CC)CC`: the Potency entry in test [7], in [2], in test [3], in test [4], in test [8] and in test [5] was “inactive” throughout. In [6], the Potency entry was “inactive”.

In the case of `Cc1cc(C(C)(C)C)c(O)c(C)c1CC1=NCCN1`, the Potency entry in test [1] and in test [8] was “inactive” in each case. In addition, in test [5], the Potency is 12.6 µM (active).

On to `Cc1ccc(-c2cc(C(F)(F)F)nn2-c2ccc(S(N)(=O)=O)cc2)cc1`, for which, in test [10], the outcome was inactive.

For the compound `CN1C(C(=O)Nc2ccccn2)=C(O)c2ccccc2S1(=O)=O`, the Potency result in test [1], in test [3], in test [4], in [8] and in test [6] was “inactive” throughout. Moreover, in test [5], the Potency was 10 µM (active).

As to `O=c1c(-c2ccc(O)cc2)coc2cc(O)cc(O)c12`, the Potency result in test [1], in test [4], in [8] and in [6] was “inactive” each time. The result in test [10] was inactive.

With `O=C(c1ccc(OCCN2CCCCC2)cc1)c1c(-c2ccc(O)cc2)sc2cc(O)ccc12`, the Potency is 4.47 µM (active) in test [7]; 2 µM (active) in test [2]; 2.82 µM (active) in test [3]; 3.16 µM (active) in test [4]; 3.16 µM (active) in test [5]; 3.16 µM (active) in test [6].

As for `CCCNCC(O)COc1ccccc1C(=O)CCc1ccccc1` (centres undefined), the Potency in [2] was 0.355 µM (active); in test [3] it was 0.891 µM (active); in test [4] it was 2.24 µM (active); in [8], 1 µM (active); in test [5], 0.316 µM (active); in test [6] it was 1 µM (active).

Regarding `Cc1ccc(C(=O)Nc2ccc(S(=O)(=O)O)c3cc(S(=O)(=O)O)cc(S(=O)(=O)O)c23)cc1NC(=O)c1cccc(NC(=O)Nc2cccc(C(=O)Nc3cc(C(=O)Nc4ccc(S(=O)(=O)O)c5cc(S(=O)(=O)O)cc(S(=O)(=O)O)c45)ccc3C)c2)c1`, the results for the Potency in test [1] and in test [5] were 4.47 µM (active) and 12.6 µM (active), respectively.

Regarding `CN(C)CCOC(c1ccccc1)c1ccccc1`, the Potency in [7] was 3.98 µM (active); in test [8], 3.98 µM (active); in test [5], 1 µM (active). The Potency entry in test [3], in test [4] and in test [6] was “inactive” in each case.

`NC(CO)C(=O)NNCc1ccc(O)c(O)c1O` (centres undefined): the Potency entry in test [1], in [2], in test [3], in test [4], in test [8] and in test [6] was “inactive” each time.

`COc1cc2nc(N3CCN(C(=O)c4ccco4)CC3)nc(N)c2cc1OC`: the Potency is 7.94 µM (active) in [7]; 12.6 µM (active) in test [2]; 8.91 µM (active) in [3]; 10 µM (active) in test [4]; 7.94 µM (active) in test [8]; 5.01 µM (active) in [5]. For the same compound, the Potency in test [6] was 10 µM (active).

`CS(=O)(=O)Nc1ccc([N+](=O)[O-])cc1Oc1ccccc1`: the Potency entry in [1], in [7], in test [3], in test [4], in test [8] and in [6] was “inactive” throughout.

The values above are taken from PubChem BioAssay (NCATS).
